# Data reported in publication PMC4336329 (PLoS ONE, 2015).
# The whole screen tested about 310,000 compounds, of which about 14,000 (4.5%) showed an effect of 50% or more. Effects have a minus sign here. This is one part of a sample in which strong results are shown more often than they occur.
# Molecular target: human ether-à-go-go-related gene (hERG) potassium channel (human, UniProt Q12809)
# Experiment: primary screen, population patch clamp on CHO cells stably expressing hERG; higher = less effect of the substance
# 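Note: peak tail current of the secondary pulse compared with the same well before compound.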
# human ether-à-go-go-related gene (hERG) potassium channel, sequence (Q12809 whole entry, looked up): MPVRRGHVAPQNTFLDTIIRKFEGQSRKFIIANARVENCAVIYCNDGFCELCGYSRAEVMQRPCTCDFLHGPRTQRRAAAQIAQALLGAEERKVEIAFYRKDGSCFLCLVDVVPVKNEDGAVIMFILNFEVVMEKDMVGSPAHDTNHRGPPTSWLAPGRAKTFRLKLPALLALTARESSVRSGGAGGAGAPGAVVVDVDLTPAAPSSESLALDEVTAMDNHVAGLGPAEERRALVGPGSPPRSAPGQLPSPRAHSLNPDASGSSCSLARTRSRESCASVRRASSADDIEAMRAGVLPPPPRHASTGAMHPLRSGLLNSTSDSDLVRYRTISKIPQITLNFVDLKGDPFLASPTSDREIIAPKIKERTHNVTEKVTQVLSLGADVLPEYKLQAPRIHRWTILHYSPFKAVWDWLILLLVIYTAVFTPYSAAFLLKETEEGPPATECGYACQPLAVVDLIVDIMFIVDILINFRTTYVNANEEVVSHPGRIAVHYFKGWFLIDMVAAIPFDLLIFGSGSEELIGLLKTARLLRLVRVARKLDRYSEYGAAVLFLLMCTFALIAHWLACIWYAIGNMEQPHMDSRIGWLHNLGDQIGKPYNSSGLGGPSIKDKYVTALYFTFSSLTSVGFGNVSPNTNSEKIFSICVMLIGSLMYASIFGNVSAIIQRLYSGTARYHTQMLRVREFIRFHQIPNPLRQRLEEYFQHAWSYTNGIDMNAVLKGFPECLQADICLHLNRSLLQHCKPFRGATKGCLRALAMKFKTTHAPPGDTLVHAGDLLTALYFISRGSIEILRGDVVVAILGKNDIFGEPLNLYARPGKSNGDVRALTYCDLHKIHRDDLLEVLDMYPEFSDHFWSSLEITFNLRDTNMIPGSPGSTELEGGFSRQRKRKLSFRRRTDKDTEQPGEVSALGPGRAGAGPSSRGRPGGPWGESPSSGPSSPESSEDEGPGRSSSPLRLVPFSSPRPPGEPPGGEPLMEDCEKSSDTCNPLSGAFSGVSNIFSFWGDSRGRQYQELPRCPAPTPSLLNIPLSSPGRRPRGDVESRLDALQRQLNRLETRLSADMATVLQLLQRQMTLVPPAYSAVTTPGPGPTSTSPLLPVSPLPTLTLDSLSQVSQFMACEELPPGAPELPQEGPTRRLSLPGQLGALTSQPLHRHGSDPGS
row,SMILES,"hERG current change (%, negative = inhibition) at 10uM [%]"
1,CCNc1nc(NC(C)CC)nc(ON=C(C)C)n1 (stereo not drawn),-2.23
2,Cc1ccc2nc(SCc3ccc([N+](=O)[O-])cc3)[nH]c2c1,-65.1
3,Cc1ccc(C)c(CN2CCC(n3nnc4cc(F)ccc43)CC2)c1,-21.2
4,CCOc1ccc2c(c1)nc(NCCCO)n2Cc1ccccc1,-20.3
5,CCN(CC(=O)Nc1ccc(OC)c(OC)c1)CC(=O)Nc1ccccc1C(F)(F)F,-0.147
6,CC(C)Oc1ccc(CN2CCC(n3nccc3NC(=O)CCc3ccccc3)CC2)cc1,-82.3
7,O=C(c1ccc(Cl)cc1)N1CCN(c2ccc([N+](=O)[O-])c(NCc3cccnc3)c2)CC1,-50.1
8,O=C(NC1CC1)c1cc(-c2ccc(Br)cc2)nc2ccccc12,0.545
9,COc1ccc(OC)c(N(CC(=O)NCc2ccccc2)S(=O)(=O)c2ccc(OC)c(OC)c2)c1,18.3
10,COc1ccc(C2CC(c3cccs3)=NN2c2ccc(F)cc2)cc1OC (stereo not drawn),26.6
11,C/C(=N\NC(=O)CN(c1ccc(Oc2ccccc2)cc1)S(C)(=O)=O)C(C)(C)C,7.07
12,Cc1nnc(NC(=O)CSc2nc3c(c(=O)n(C)c(=O)n3C)n2C(C)C)s1,-0.769
13,Cc1cc(C)nc(N(C#N)CC(=O)N2CCC(C(N)=O)CC2)n1,20.1
14,CC(=O)c1ccc(C(=O)N2CCCC(C(=O)c3cc(F)ccc3F)C2)s1 (stereo not drawn),2.88
15,S=C1NCCOCCNC(=S)NCCOCCOCCOCCN1,10.2
16,COc1ccc(CCNC(=O)c2ccc(Cl)c(S(=O)(=O)N3CCCCCC3)c2)cc1,-34.2
17,N#Cc1nc(COc2ccccc2)oc1N1CCOCC1,-19.6
18,CCOc1ccc2nc(NC(=O)CN3CCC(n4nnc5cc(F)ccc54)CC3)sc2c1,-40.1
19,O=S(=O)(c1cccs1)N1CCC(CO)(Cc2ccc(Cl)cc2)CC1,-7.74
20,CSc1ncccc1C(=O)OCC(=O)c1cccs1,19.4
21,Cc1ccc(-c2noc(CCC(=O)NCC3CCN(Cc4cccc(C)c4)CC3)n2)cc1,-63.8
22,COc1cc(C(C(=O)Nc2c(C)cccc2C)N(C)C(=O)c2ccc(-n3cnnn3)cc2)ccc1O (stereo not drawn),-67.7
23,COc1ccc(CN2CCOCCOCCOCCOCCOCC2)cc1,-20.7

row,SMILES,"hERG current change (%, negative = inhibition) at 10uM [%]"
1,COc1ccc(-c2noc(CCC(=O)NCCCN3CCC(Cc4ccccc4)CC3)n2)cc1,-80.7
2,CN1C(=O)/C(=N\OC(=O)c2ccccc2Cl)c2ccccc21,-42.8
3,COc1ccc(C2=NCC(=O)N(CC(=O)NCc3ccco3)c3sc4c(c32)CCCC4)cc1,-35.7
4,CC(C)NCCCOc1ccc(C(C)(C)c2ccccc2)cc1.O=C(O)C(=O)O,7.21
5,Cc1ccc(NC(=O)COC(=O)C2CC(=O)N(Cc3ccccc3)C2)cc1S(=O)(=O)N(C)C (stereo not drawn),7.45
6,CCC(=O)NNC(=S)NC(=O)c1ccc(C)cc1,22.4
7,COc1cccc(CNC(=O)C2=Cc3cccc(OC)c3OC2)c1,4.36
8,CC1(C)CC(=O)C(Sc2ccccc2)=C(O)C1,15.8
9,Cc1ccc(-c2noc(CCC(=O)NCCCN3CCN(c4ccc(F)cc4)CC3)n2)cc1,-66.8
10,CC(C)CNc1nc(Oc2ccc(=O)[nH]n2)nc(N2CCOCC2)n1,7.99
11,Cn1c(=O)c(C(=O)CN2CCOCC2)c(N)n(Cc2ccccc2)c1=O,-13.2
12,Cc1ccc(S(=O)(=O)N(CC(=O)Nc2cccnc2)c2ccc(Br)cc2)cc1,-50.3
13,CN(C)CCN(CC1CCCN(Cc2ccccc2F)C1)C(=O)c1ccc(Cl)cc1 (stereo not drawn),-14
14,COCc1cc(CN2CCCC(C(=O)c3cccc(C(F)(F)F)c3)C2)ccc1OC (stereo not drawn),-63.1
15,CC(=O)c1cccc(CN2CCC(n3nccc3NC(=O)CCOc3ccccc3)CC2)c1,-3.2
16,O=C1c2ccccc2C(=O)N1CCCCN(C(=O)c1ccc([N+](=O)[O-])cc1)c1ccc(Cl)cc1,-3.93
17,COc1ccc(-c2nc3cnccn3c2Nc2ccc3c(c2)OCO3)cc1,-52.7
18,COc1ccc(-n2c(=O)n(Cc3ccccc3)c(=O)c3[nH]cnc32)cc1,-17.1
19,Cc1oc(-c2cc(F)ccc2F)nc1CN1CCCN(C(=O)c2ccco2)CC1,-36.6
20,C=CCN(CC=C)CCOc1ccc(C)cc1[N+](=O)[O-].O=C(O)C(=O)O,-47.3
21,Cc1ccc(N2CCN(C(=O)c3ccccc3)CC2)c(C)c1,-18.4
22,COc1cc(OC)c(NC(=O)CS(=O)(=O)Cc2nc(-c3ccc(C)cc3)oc2C)cc1Cl,11.5
